HT1080 IDH1KD tx: toxicity to HT-1080 IDH1 knockdown cells (counter line); HT-1080 IDH1 knockdown viability, ATP luminescence, 48 h; actives 2% (n = 360,000); Potency, µM (titrated, usually from 46.1 µM), without a hit: top-dose activity, negative = toxicity, actives largely listed as cytotoxic; AID 686971;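 further: potency means the concentration at half of the fitted maximal effect; 0% = DMSO wells and -100% = cell-free medium wells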
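% activity derives from luminescence (CellTiter-Glo), normalised to DMSO and no-cell wells. HT-1080-IDH1KD cells, 750/well, had 48 h compound exposure at 37 °C.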
HT1080-NT tox: kills 2HG-producing HT-1080-NT fibrosarcoma cells | HT-1080-NT fibrosarcoma viability, CellTiter-Glo ATP luminescence, 48 h | Potency, µM (top dose mostly 46.1 µM), without a hit: top-dose activity, negative = less viability, usual class: cytotoxic | actives 1.6% (n = 360,000);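 further: NT is the 2HG producing partner of a matched IDH1 knockdown line; potency means the concentration at half of the fitted maximal effect; 0% = DMSO-treated cells and -100% = media-only wells without cells; nearly all actives have a fitted effect of over 55% in size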
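A 48-hour cytotoxicity screen used HT-1080-NT cells plated 2 hours before compound delivery. ATP-based CellTiter-Glo luminescence measured viability, normalized to DMSO and no-cell controls.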
HepG2 tox: kills HepG2 cells in TGF-b inhibitor counter-screen; HepG2 CAGA-GFP viability, ATP luminescence, 18 h; Potency, µM (top dose mostly 46.1 µM), inactives show top-dose activity change, negative = cytotoxicity, actives largely listed as cytotoxic; actives 0.76% (n = 410,000); further: potency means the concentration at half of the fitted maximal effect
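HepG2 CAGA-GFP cells (1000/well, DMEM with 1% FBS) received compound, then TGF-beta at 500 pg/mL final, and were incubated 18 hours at 37 degrees C. Viability was read by CellTiter-Glo luminescence. Media-only wells were set as complete cell-killing and DMSO as no toxicity.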
Giardia killer: kills Giardia lamblia | Giardia lamblia trophozoite viability | actives 0.15% (n = 340,000) | activity change, % at 7.66 µM, hits read low; in the data active means activity change below about -80%; inconclusive means between about -30% and that limit;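 further: parasites exposed to compound for two days anaerobically before the ATP read; on the % scale 0 is the no-effect control and ±100 the full control effect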
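Luminescent ATP signal served as the viability read-out, measured 15-30 min after adding ATP detection reagent to trophozoites that had been incubated with compounds for 48 hrs at 37 deg C anaerobically at 100 cells/well.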
IL-1B inflam inh: inflammasome signaling inhibition, IL-1 beta readout. THP-1 LPS/ATP IL-1B secretion, AlphaLISA, 16 h; active compounds read low. actives 4.7% (n = 360,000). activity change, % at 57.5 µM. AID 743279; in the data active means activity change below about -50%; inconclusive means mostly about -30% to -49%; further: on the % scale 0 is the no-effect control and ±100 the full control effect
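Secreted IL-1B measured by AlphaLISA bead assay after 16 h compound exposure of THP-1 cells; compounds (final up to 57.5 uM) added 1 h before LPS (250 ng/mL) and ATP (1.25 mM) stimulation; lower signal means less secretion.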
TGFb inhibitor: TGF-b pathway inhibition. HepG2 CAGA-GFP TGF-b/SMAD3 reporter, GFP fluorescence, 18 h; TGF-beta stimulated, 500 pg/mL final. Potency, µM (highest dose often 46.1 µM), inactives show at the top dose activity, negative = inhibition, most hits filed as inhibitors. actives 1.2% (n = 410,000); further: potency means the concentration at half of the fitted maximal effect; on the % scale 0 is the no-effect control and ±100 the full control effect; nearly all actives have a fitted effect of over 65% in size
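Read-out: total well GFP (ex488/em500-530) summed from mean per-cell fluorescence. Cells: HEPG2 CAGA-GFP, 1% FBS DMEM, 18 h at 37 degrees C with 500 pg/mL final TGF-beta. Unstimulated wells served as the full-inhibition control; stimulated DMSO wells = 0%.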
Active calls of the source: *; i = inactive; ? = inconclusive; . = not tested or not shown; ! = not active in a repeat. Rows were chosen to be rich in hits. Some 6.5% of all compounds tested hit in one or more screens of this group. Unless noted, the call rests on the fitted dose curve; in most records, active means well fitted curve in the direction sought with a large enough effect; inconclusive means small, poorly fitted or top-dose-only effect, or another doubt; inactive means no such curve, though single readings can be large; an effect the other way counts as inactive or inconclusive.

SMILES	HT1080 IDH1KD tx	HT1080-NT tox	HepG2 tox	Giardia killer	IL-1B inflam inh	TGFb inhibitor
Cc1c2cnn(-c3ccccc3)c(=O)c2c(C)n1CC(=O)N1CCN(c2cccc(Cl)c2)CC1	.	.	1%	.	.	-9%
COc1ccccc1Cc1c(C(C)(C)C)nc2c3ccccc3ccn12	13µM*	?	-15%	.	?	?
CC(C)COC(=O)c1cc(-c2ccc(/C=N/n3cnnc3)o2)ccc1Cl	0%	6%	-1%	-2	37	-16%
Cc1nnc(N/N=C/c2ccc(-c3ccc(Br)cc3)o2)n1N	?	?	-104%	-1	0	?
CCOC(=O)C1(Cc2cccc(Cl)c2)CCCN(C(=O)c2cnn(CC)c2)C1 (stereo unspecified)	-4%	0%	-84%	2	22	?
CCOc1ccccc1CNC(=O)C1CCN(C(=O)N2CC(CC)Oc3ccc(C)cc32)CC1 (stereo unspecified)	.	.	-39%	.	.	10µM*
CCOC(=O)C1=C(COC(=O)CCc2ccc(F)cc2)NC(=O)NC1C (stereo unspecified)	-2%	1%	5%	-18	11	6%
CC(CNC(=O)CN1C(=O)COc2ccc(S(=O)(=O)N3CCCCCC3)cc21)c1ccccc1 (stereo unspecified)	.	.	-20%	.	.	?
Fc1cccc(NC(=S)NCc2ccc(Cl)cc2)c1	16%	7%	0%	1	-15	-29%
COc1cccc2cc(C(=O)Nc3ccccc3C(=O)N3CCOCC3)oc12	4%	-4%	-4%	-5	6	4%
COc1cc2cc(-c3ccc(OC)c(OC)c3C)nc(N)c2cc1OC	1.3µM*	8.2µM*	-41%	-27	5	?
CCN(C(=O)CSc1nnc(-c2ccccc2)o1)c1c(N)n(Cc2ccccc2)c(=O)[nH]c1=O	2%	-2%	5%	2	27	6%
O=C(COC(=O)c1ccc([N+](=O)[O-])s1)Nc1ccccc1	20%	16%	-10%	3	17	-6%
CCN1CC(CN(C)Cc2cn(-c3ccc(C)cc3)nc2-c2cccc(C)c2)CC1=O (stereo unspecified)	-14%	-24%	-28%	8	-86*	?
CCOc1ccc(CC(=O)N2CCN=C2SCc2ccc([N+](=O)[O-])cc2)cc1	-16%	0%	-11%	24	-97*	?
CN1CCN(C(=O)c2ccc(CSc3ccc(Cl)cc3)cc2)CC1	3%	-1%	4%	-4	-62*	-5%
COc1ccc(-c2nnn(CC(=O)N3CCN(c4ccc(F)cc4)CC3)n2)cc1	-2%	7%	-1%	10	-12	-6%
CN(C(=O)COC(=O)CSc1ccc(C(N)=O)cc1[N+](=O)[O-])C1CCCCC1	6%	1%	-3%	4	10	-3%
CC(C)CC[n+]1ccccc1/C=C/c1ccc(N(C)C)cc1	23µM*	?	-22%	-8	-95*	33%
COc1ccc(C(=O)NNC(=S)NC(=O)C(C)(C)C)cc1	?	-28%	14%	-23	-102*	5%
COc1cc(C)c(C(C)C)cc1S(=O)(=O)n1cnc(C)c1	9.2µM*	?	-11%	-12	54	?
O=C(O)CSCC(=O)N1CCCCC1	18%	2%	-26%	-9	16	-11%
CC(C)(C)c1ccc(S(=O)(=O)N2CCC(CO)(CC3CCCCO3)CC2)cc1 (stereo unspecified)	-17%	-28%	-4%	-7	-72*	?
Cc1cc(=O)oc2cc(NC(=O)c3cccc(S(C)(=O)=O)c3)ccc12	-9%	-4%	21%	-1	-53*	32%
COc1ccc(S(=O)(=O)Nc2ccc3oc(C)c(C(=O)O)c3c2)cc1	-2%	-1%	-5%	-18	10	1%
SMILES	HT1080 IDH1KD tx	HT1080-NT tox	HepG2 tox	Giardia killer	IL-1B inflam inh	TGFb inhibitor
N#CC1=C(N)Oc2n[nH]c(-c3cccs3)c2C1C1CCCCC1 (stereo unspecified)	-25%	?	-58%	-1	-98*	-25%
COc1ccccc1NC(=O)CN1CCN(c2ccccc2OC)CC1	0%	-5%	13%	4	4	0%
CN(C)C(CNc1ccc(C(F)(F)F)cc1[N+](=O)[O-])c1ccccc1 (stereo unspecified)	-3%	-2%	-16%	0	-79*	11%
NC(=S)N/N=C1\CCOc2ccc(Cl)cc21	-15%	-16%	-58%	11	?	8.9µM*
Cc1ccc(COC[C@H](CC(C)C)N2CCN(C(=O)c3cccc(C(F)(F)F)c3)CCC2=O)cc1	?	?	.	.	-5	.
COc1ccc2cc(C(=O)NCc3ccccc3CN3CCCC3)ccc2c1	-22%	-14%	-42%	-4	-68*	?
CCOC(=O)c1cc(CC)sc1NC(=O)C1CC(=O)NN1Cc1ccccc1 (stereo unspecified)	21µM*	?	-63%	1	-60*	?
CCOC(=O)C1=C(c2ccccc2)Nc2ncnn2C1c1ccc(C(=O)O)cc1 (stereo unspecified)	20%	23%	-15%	9	-8	-3%
CCN(CC)CCCN(Cc1cc2cc3c(cc2[nH]c1=O)OCO3)C(=S)Nc1ccc(OC)cc1	-14%	3%	-22%	32	-71*	11%
COC(=O)N/N=C/c1cc(Cl)c(OCc2ccccc2F)c(OC)c1	-27%	-29%	10µM*	24	-4	-11%
CCCCOc1ccc(C(=O)N/N=C/c2cn[nH]c2-c2ccc(OC)c(OC)c2)cc1	-17%	?	-22%	-4	-56*	0%
CCc1cc(C(=O)NC2CCCN(Cc3ccccc3F)C2)n(C)n1 (stereo unspecified)	-4%	-2%	-19%	-7	35	-19%
COc1ccc(NC(=O)N(C)[C@H]2C[C@H]3c4[nH]c5ccc(-c6ccc(OC)cc6)cc5c4CCN3C(=O)[C@H]2[C@H](C)O)cc1	16µM*	23µM*	-41%	.	0	?
COc1ccc(NC(=O)c2cc(F)c(F)cc2Cl)cc1Cl	-3%	11%	5%	7	-11	11%
COC(=O)CCc1nc2c(C#N)c(-c3ccc(Cl)cc3)ccn2n1	-5%	-7%	8%	-24	26	-1%
CSc1nc(NCC(C)C)nc(N2CCOCC2)n1	-8%	3%	-15%	9	16	-5%
CN(C)c1ccc(C=C2SC(=S)NC2=O)cc1	-1%	0%	8%	-23	13	61%
CCCCNc1c(-c2ccc(SC3CCCCC3)c(OC)c2)nc2ccc(C)cn12	?	?	8.9µM*	11	-68*!	?
CNC(=O)c1cc(Nc2nnc(-c3ccc(C)c(S(N)(=O)=O)c3)c3ccccc23)ccc1OC	-30%	-6%	-1%	10	-74*	-2%
C/C(=N\NC(=O)C(C)n1nc(C)c([N+](=O)[O-])c1C)c1ccccc1O (stereo unspecified)	9.2µM*	?	-20%	10	49	?

Assay outcomes as filed in PubChem BioAssay.
